This note sets out measurements from PubChem BioAssay.

Assay [1] can be described thus: antimalarial activity against Dd2 strain (AID 2302;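 active = growth inhibition above 50% at the single 2 µM test dose, taken to imply half-maximal potency below 2 µM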;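 also: 0% = DMSO untreated growth and 100% = chloroquine plus artemisinin killed control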). The following applies: P. falciparum Dd2 in RBCs, LDH growth readout, 72 h; at 2 µM; active compounds read high.
Assay [2] can be described thus: HepG2 cytotoxicity, primary screen, cytotoxicity control for P. falciparum antimalarial project, cell-based, ATP luminescence (AID 2303;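 active = inhibition above 50%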;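 also: 0% = DMSO wells and 100% = digitonin-killed cells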). The following applies: HepG2 viability, 24-48 h, at 10 µM, active compounds read high.
Assay [3] has as its target L-lactate dehydrogenase (Plasmodium falciparum (isolate CDC / Honduras)) (UniProt Q27743). Briefly: PfLDH activity inhibition – cell lysate, 3D7 strain, counter-screen for P. falciparum growth inhibition project (AID 2304).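 Also: 0% = vehicle and 100% = reference inhibitor.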 The following applies: P. falciparum 3D7 crude extract, LDH APAD/NBT absorbance; at 2 µM; active compounds read high.
Assay [4] can be described thus: inhibition of 3D7 malaria parasite growth – strain 3D7 (AID 2306).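 Also: 0% = DMSO wells and 100% = chloroquine plus artemisinin control wells.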 As to conditions: P. falciparum 3D7 erythrocytic growth, LDH absorbance, 72 h; at 2 µM; active compounds read high.
Assay [5] deals with Calcium-dependent protein kinase 1 (Plasmodium falciparum (isolate 3D7)) (UniProt P62344). Briefly: PfCDPK1 kinase inhibitors, biochemical, TCAMS library (AID 1159585; cut-off not given, nearly all actives have IC50 up to about 0.98 µM;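 also: inhibitors leave more ATP so luminescence rises with inhibition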). The following applies: recombinant PfCDPK1, Kinase-Glo ATP depletion luminescence. (In Kinase-Glo more light means more ATP remaining.)
Assay [6] concerns the target Plasmodium falciparum protein kinase 6 (PK6, PF3D7_1337100) (UniProt Q8IDW1). Briefly: PfPK6 kinase inhibitors, biochemical, TCAMS library (AID 1159586). As to conditions: recombinant PfPK6, Kinase-Glo ATP depletion luminescence.
Assay [7] deals with Protein kinase 7 (PK7), Plasmodium falciparum 3D7 (PF3D7_0213400) (UniProt Q7YTF7). Briefly: inhibition of Plasmodium PK7 catalytic activity – biochemical, TCAMS antimalarial set, Kinase-Glo luminescence (AID 1159587). As to conditions: recombinant PfPK7, Kinase-Glo ATP depletion luminescence.
The target of assay [8] is Calcium-dependent protein kinase 4 (Plasmodium falciparum (isolate 3D7)) (UniProt Q8IBS5). Briefly: PfCDPK4 kinase inhibitors, biochemical, TCAMS library (AID 1159588; cut-off not given, nearly all actives have IC50 up to about 0.91 µM). The following applies: recombinant PfCDPK4, Kinase-Glo ATP depletion luminescence.

Molecules are shown by their SMILES. Unmarked numbers belong to inactive results. For some assays here: Potency and affinity values are given separately. Activity calls are given as the source filed them. Unless noted, no rule for the calls is given here.

Chain of L-lactate dehydrogenase (Plasmodium falciparum (isolate CDC / Honduras)) (Q27743 whole entry, looked up): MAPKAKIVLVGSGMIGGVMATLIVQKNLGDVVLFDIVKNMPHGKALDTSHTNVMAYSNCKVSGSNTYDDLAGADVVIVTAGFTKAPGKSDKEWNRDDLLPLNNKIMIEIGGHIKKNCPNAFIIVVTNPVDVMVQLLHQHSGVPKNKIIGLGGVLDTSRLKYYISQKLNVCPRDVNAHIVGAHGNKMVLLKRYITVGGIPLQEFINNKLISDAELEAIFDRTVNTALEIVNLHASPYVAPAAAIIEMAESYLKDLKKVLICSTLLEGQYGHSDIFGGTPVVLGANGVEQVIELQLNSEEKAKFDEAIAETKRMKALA
Chain of Calcium-dependent protein kinase 1 (Plasmodium falciparum (isolate 3D7)) (P62344 whole entry, looked up): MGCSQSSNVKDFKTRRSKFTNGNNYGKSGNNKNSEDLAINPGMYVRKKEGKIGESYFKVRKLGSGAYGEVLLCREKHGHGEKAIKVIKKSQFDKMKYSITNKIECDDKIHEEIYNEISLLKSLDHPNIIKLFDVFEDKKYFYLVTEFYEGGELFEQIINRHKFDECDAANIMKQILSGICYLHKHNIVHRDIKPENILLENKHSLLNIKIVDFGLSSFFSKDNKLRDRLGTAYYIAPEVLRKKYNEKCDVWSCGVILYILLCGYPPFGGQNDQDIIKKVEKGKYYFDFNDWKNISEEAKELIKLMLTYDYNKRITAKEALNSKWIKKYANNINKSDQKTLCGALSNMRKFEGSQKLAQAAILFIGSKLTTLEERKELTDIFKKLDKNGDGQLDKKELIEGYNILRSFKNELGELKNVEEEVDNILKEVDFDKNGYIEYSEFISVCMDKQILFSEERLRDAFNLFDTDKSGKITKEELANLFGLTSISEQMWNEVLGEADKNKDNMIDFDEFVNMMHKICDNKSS
Chain of Protein kinase 7 (PK7), Plasmodium falciparum 3D7 (PF3D7_0213400) (Q7YTF7 1-343): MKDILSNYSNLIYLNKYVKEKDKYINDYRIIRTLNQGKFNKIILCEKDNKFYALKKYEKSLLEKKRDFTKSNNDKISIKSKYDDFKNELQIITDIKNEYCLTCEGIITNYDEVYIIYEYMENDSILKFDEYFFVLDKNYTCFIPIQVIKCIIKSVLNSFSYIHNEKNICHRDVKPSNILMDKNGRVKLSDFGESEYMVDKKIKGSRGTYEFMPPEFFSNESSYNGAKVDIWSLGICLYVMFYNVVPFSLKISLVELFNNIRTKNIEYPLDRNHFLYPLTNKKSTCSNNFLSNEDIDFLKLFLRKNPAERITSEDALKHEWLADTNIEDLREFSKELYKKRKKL
Chain of Calcium-dependent protein kinase 4 (Plasmodium falciparum (isolate 3D7)) (Q8IBS5 whole entry, looked up): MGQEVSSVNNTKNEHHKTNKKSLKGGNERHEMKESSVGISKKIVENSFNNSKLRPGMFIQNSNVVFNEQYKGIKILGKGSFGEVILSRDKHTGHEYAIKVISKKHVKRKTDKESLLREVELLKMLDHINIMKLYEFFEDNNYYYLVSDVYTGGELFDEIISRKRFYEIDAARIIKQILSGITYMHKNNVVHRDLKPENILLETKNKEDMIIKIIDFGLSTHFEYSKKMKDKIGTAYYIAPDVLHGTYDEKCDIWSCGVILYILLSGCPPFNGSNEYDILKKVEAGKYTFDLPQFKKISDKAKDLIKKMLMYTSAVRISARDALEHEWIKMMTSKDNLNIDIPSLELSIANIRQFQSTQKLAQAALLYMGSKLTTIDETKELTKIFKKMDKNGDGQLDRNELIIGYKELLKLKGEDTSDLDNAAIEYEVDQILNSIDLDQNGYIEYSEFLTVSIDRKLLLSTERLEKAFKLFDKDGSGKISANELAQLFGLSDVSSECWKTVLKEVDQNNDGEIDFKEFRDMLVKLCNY
Chain of Plasmodium falciparum protein kinase 6 (PK6, PF3D7_1337100) (Q8IDW1 1-305): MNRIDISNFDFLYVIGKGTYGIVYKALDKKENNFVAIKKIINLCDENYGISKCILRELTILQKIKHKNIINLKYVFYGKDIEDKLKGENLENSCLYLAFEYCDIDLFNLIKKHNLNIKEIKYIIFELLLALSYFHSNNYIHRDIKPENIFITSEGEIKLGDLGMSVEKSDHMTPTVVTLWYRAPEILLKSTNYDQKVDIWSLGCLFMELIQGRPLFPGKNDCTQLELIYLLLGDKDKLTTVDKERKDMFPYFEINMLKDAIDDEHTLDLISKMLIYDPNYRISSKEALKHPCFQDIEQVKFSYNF

Consider `CC(Cc1ccc(Sc2ccccc2)cc1)NCC(O)c1cccc(C(F)(F)F)c1` (configuration not stated), for which the growth inhibition in assay [1] is 53% (active); in assay [4], 99% (active). Moreover, the results for the inhibition in assay [2] and in assay [3] were -1% and 2%, respectively. In addition, the result in assay [5], in assay [6], in assay [7] and in assay [8] was inactive.

Consider `CN1CCC(O)(c2ccc(Br)cc2)C(C(O)c2ccc(Br)cc2)C1` (configuration not stated), for which the growth inhibition is 99% (active) in assay [1] and 98% (active) in assay [4]. For the same compound, the inhibition – broadly, the relative decrease from the control value, in per cent – is 28% in assay [2] and -5% in assay [3]. The result in assay [5], in assay [6], in assay [7] and in assay [8] was inactive.

In the case of `CCCCCCCSc1ccc(CC(C)NCC(O)c2cccc(Cl)c2)cc1` (configuration not stated), the growth inhibition in assay [1] is 99% (active); in assay [4] it was 100% (active). Moreover, the values for the inhibition in assay [2] and in assay [3] were 94% (active) and -3%, respectively. For the same compound, the outcome in assay [5], in assay [6], in assay [7] and in assay [8] was inactive.

As for `N[C@@H](CCN1CCC(c2cccc(O)c2)CC1)Cc1ccc(F)c(F)c1`, the growth inhibition was 0% in assay [1] and 92% (active) in assay [4]. The inhibition is 25% in assay [2] and -3% in assay [3]. Besides, the outcome in assay [5], in assay [6], in assay [7] and in assay [8] was inactive.

Regarding `CC(=O)Nc1ccc(CN2CCC(N(C)c3ccc(NC(=O)c4cccc(C)c4)cc3)CC2)cc1`, the growth inhibition is 50% (active) in assay [1] and 91% (active) in assay [4]. Also, the results for the inhibition in assay [2] and in assay [3] were -7% and -4%, respectively. Further, the outcome in assay [5], in assay [6], in assay [7] and in assay [8] was inactive.

For the compound `N#Cc1c(F)cc(N2CCC(NCC[C@H](N)Cc3ccc(F)c(F)c3)CC2)cc1F`, the growth inhibition was 26% in assay [1] and 102% (active) in assay [4]. In addition, the inhibition in assay [2] was 70% (active); in assay [3], 4%. Besides, the outcome in assay [5], in assay [6], in assay [7] and in assay [8] was inactive.

Turning to `CCc1ccc(CC(C)NCC(O)c2ccccc2)cc1` (configuration not stated), the growth inhibition in assay [1] was 77% (active); in assay [4], 89% (active). The inhibition in assay [2] is -7%; in assay [3] it was -3%. For the same compound, the outcome in assay [5], in assay [6], in assay [7] and in assay [8] was inactive.

Consider `COC(=O)c1ccc(CC(C)NCC(O)c2cccc(I)c2)cc1` (configuration not stated), for which the growth inhibition in assay [1] is 54% (active); in assay [4], 87% (active). In addition, the inhibition was 15% in assay [2] and -2% in assay [3]. Also, the outcome in assay [5], in assay [6], in assay [7] and in assay [8] was inactive.

As to `O=C(NC1CCC(CN2CCC(c3c[nH]c4ccccc34)CC2)CC1)c1ccc(-c2cc(C(F)(F)F)ccc2Cl)o1` (configuration not stated), the growth inhibition was 34% in assay [1] and 102% (active) in assay [4]. In addition, the results for the inhibition in assay [2] and in assay [3] were 5% and 3%, respectively. The outcome in assay [5], in assay [6], in assay [7] and in assay [8] was inactive.

`O=C(/C=C/c1ccc2ccccc2c1)NC1CCC(CN2CCC(c3c[nH]c4ccccc34)CC2)CC1` (configuration not stated): the growth inhibition in assay [1] was 88% (active); in assay [4] it was 100% (active). The inhibition in assay [2] was 28%; in assay [3] it was 4%. Also, the outcome in assay [5], in assay [6], in assay [7] and in assay [8] was inactive.

With `Cc1[nH]c2cc(Cl)ccc2c1C1=CCN(CCCCC2(C)C(=O)Nc3ccccc32)CC1` (configuration not stated), the growth inhibition was 90% (active) in assay [1] and 94% (active) in assay [4]. Besides, the inhibition is -3% in assay [2] and 0% in assay [3]. Moreover, the result in assay [5], in assay [6], in assay [7] and in assay [8] was inactive.

Consider `CCCCCCCCNCC(O)c1ccc(Cl)c(Cl)c1` (configuration not stated), for which the growth inhibition in assay [1] is 87% (active); in assay [4] it was 99% (active). Moreover, the inhibition in assay [2] is -4%; in assay [3], -3%. Besides, the outcome in assay [5], in assay [6], in assay [7] and in assay [8] was inactive.

`O=C(/C=C/c1ccc(Cl)c(Cl)c1)N1CCC(CN2[C@@H]3CC[C@H]2CC(c2c[nH]c4ccccc24)C3)CC1` (some centres not stated): the growth inhibition in assay [1] was 66% (active); in assay [4], 100% (active). Further, the inhibition in assay [2] is 84% (active); in assay [3], -3%. For the same compound, the outcome in assay [5], in assay [6], in assay [7] and in assay [8] was inactive.

`CC[C@H]1CN2CC[C@@H]1C[C@H]2[C@H](O)c1cc(N2CCCC(C)(C)C2)nc2ccc(OC)cc12`: the growth inhibition in assay [1] is 72% (active); in assay [4] it was 101% (active). Also, the inhibition was 25% in assay [2] and 3% in assay [3]. Also, the outcome in assay [5], in assay [6], in assay [7] and in assay [8] was inactive.

On to `COCCNCc1ccc(-c2cccc(CN(C(=O)CCC3CCCC3)C3CCN(Cc4ccccc4)CC3)c2)cc1`, for which the growth inhibition is 86% (active) in assay [1] and 91% (active) in assay [4]. For the same compound, the inhibition in assay [2] is 50% (active); in assay [3], -2%. Also, the outcome in assay [5], in assay [6], in assay [7] and in assay [8] was inactive.

For `CN1CC=C(c2c[nH]c3ccc(Oc4ccccc4)cc23)CC1`, the growth inhibition in assay [1] and in assay [4] was 98% (active) throughout. The inhibition in assay [2] was 40%; in assay [3], -7%. Moreover, the outcome in assay [5], in assay [6], in assay [7] and in assay [8] was inactive.

As for `CC[C@H]1CN2CC[C@H]1C[C@H]2[C@@H](O)c1cc(OCCCN(C)C)nc2ccc(OC)cc12`, the growth inhibition was 8% in assay [1] and 99% (active) in assay [4]. For the same compound, the inhibition in assay [2] was -7%; in assay [3], -2%. Moreover, the outcome in assay [5], in assay [6], in assay [7] and in assay [8] was inactive.

As for `CC(=O)C1(c2ccccc2)CCN(CCC2(c3ccc(Cl)c(Cl)c3)CN(C(=O)Nc3cc(F)cc(F)c3)CCO2)CC1` (configuration not stated), the figures for the growth inhibition in assay [1] and in assay [4] were 20% and 86% (active), respectively. The inhibition in assay [2] is 2%; in assay [3], -1%. Moreover, the result in assay [5], in assay [6], in assay [7] and in assay [8] was inactive.

Turning to `CN(C)CCc1c[nH]c2ccc(C(=O)Nc3ccc(-c4ccncc4)cc3)cc12`, the growth inhibition in assay [1] was 46%; in assay [4] it was 99% (active). Further, the inhibition in assay [2] is 23%; in assay [3], -7%. For the same compound, the outcome in assay [5], in assay [6], in assay [7] and in assay [8] was inactive.
